Results: the supplement of paper PMC11732987, “Enantioselective OTUD7B fragment discovery through chemoproteomics screening and high-throughput optimisation” (Communications Chemistry, 2025)

What was measured:
Assay in all cases: log2 ratio of Biotin-Ahx-Ub-VS probe labelling (fragment/DMSO); higher = less target engagement (more negative = stronger competition), active = hit call of the paper (q ≤ 0.05, log2 ratio ≤ -1)
Conditions in all cases: compound concentration: 200 uM; treatment time: 3 h
USP42 = molecular target: T1, USP42 (UniProt Q9H9J4)
T1 sequence (whole entry): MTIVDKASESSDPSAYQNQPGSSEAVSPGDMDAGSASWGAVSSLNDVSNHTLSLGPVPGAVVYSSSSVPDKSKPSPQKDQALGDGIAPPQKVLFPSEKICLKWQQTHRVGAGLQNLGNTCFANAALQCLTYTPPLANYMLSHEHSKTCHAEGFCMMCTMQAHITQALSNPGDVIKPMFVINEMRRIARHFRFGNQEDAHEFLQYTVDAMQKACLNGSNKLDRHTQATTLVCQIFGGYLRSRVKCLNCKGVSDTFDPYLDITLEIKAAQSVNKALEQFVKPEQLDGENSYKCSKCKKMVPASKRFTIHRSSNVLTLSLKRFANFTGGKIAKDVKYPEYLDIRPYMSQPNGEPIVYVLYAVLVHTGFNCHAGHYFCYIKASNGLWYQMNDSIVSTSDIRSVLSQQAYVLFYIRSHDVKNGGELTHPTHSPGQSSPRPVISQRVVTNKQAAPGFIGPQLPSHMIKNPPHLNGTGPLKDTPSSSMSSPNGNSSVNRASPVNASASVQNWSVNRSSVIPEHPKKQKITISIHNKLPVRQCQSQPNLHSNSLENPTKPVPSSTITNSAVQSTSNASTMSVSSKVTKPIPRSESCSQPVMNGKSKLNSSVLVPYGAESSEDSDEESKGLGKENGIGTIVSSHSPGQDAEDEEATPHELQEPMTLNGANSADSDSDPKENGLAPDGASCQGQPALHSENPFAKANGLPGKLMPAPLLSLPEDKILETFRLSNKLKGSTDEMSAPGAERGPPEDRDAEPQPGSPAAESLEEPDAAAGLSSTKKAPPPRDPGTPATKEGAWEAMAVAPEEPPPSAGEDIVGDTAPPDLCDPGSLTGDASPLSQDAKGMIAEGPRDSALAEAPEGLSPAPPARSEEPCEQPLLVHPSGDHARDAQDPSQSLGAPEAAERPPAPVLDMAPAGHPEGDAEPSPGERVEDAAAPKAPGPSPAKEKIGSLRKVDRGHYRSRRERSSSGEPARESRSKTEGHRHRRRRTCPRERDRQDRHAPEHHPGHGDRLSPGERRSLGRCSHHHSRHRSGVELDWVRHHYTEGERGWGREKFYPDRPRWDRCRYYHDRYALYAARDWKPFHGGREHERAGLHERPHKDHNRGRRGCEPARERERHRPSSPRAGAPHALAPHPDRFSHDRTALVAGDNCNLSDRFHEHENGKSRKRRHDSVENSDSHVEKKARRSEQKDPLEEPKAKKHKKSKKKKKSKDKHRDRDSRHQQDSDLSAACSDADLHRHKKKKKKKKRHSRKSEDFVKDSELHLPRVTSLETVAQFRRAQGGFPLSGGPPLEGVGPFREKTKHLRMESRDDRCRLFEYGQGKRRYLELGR
Outline: (§1)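 HEK293T lysate (495 µg per sample, in Tris/CHAPS/IGEPAL buffer with protease inhibitors) was exposed in triplicate for 3 h to fragment at 200 µM or to vehicle, then to Biotin-Ahx-Ub-VS at 0.5 µM final for 1 h. Labelled DUBs were enriched on NeutrAvidin, digested with LysC and trypsin, and analysed by diaPASEF LC-MS/MS. Spectronaut label-free quantities were normalised to the global median, and values are average log2 ratios of fragment over vehicle from an unpaired t-test. Only proteins with ≥2 unique peptides were used.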

USP46 = USP46 (UniProt P62068)
Outline: as §1

USP47 = molecular target: T2, USP47 (UniProt Q96K76)
T2 sequence (whole entry): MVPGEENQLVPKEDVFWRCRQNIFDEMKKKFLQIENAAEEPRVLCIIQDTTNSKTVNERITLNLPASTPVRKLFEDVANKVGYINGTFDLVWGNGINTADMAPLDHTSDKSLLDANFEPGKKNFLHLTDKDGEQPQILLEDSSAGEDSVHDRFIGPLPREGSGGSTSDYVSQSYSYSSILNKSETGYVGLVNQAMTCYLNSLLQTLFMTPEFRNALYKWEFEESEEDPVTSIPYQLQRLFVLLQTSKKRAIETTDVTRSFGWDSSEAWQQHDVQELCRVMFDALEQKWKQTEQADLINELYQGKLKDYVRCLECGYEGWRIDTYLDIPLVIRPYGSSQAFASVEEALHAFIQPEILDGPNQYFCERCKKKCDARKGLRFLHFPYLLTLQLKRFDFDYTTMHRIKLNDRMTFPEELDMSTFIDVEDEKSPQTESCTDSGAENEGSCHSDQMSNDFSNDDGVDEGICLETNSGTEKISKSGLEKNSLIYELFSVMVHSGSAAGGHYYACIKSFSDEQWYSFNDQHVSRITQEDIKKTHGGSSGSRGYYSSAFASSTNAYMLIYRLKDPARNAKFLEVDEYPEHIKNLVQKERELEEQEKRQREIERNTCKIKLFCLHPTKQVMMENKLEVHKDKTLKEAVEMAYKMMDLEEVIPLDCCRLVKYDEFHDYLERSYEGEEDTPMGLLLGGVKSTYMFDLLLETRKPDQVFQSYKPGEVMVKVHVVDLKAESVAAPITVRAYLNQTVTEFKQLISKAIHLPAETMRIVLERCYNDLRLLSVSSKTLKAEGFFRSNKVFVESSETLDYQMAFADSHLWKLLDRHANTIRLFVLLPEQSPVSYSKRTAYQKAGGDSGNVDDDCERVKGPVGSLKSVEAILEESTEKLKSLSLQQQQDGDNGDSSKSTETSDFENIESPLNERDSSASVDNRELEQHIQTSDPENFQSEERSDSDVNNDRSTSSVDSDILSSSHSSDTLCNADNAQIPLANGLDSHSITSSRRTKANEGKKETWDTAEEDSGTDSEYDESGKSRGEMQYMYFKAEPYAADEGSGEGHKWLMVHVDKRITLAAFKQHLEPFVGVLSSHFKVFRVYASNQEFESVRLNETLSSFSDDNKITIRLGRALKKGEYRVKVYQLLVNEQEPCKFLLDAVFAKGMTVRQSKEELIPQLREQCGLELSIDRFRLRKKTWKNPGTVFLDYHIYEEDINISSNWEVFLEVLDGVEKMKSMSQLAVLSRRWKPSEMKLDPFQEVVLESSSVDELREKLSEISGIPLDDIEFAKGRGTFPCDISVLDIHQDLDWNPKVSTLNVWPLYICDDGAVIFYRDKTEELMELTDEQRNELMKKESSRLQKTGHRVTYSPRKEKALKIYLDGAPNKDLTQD
Outline: as §1

USP48 = molecular target: T3, USP48 (UniProt Q86UV5)
T3 sequence (whole entry): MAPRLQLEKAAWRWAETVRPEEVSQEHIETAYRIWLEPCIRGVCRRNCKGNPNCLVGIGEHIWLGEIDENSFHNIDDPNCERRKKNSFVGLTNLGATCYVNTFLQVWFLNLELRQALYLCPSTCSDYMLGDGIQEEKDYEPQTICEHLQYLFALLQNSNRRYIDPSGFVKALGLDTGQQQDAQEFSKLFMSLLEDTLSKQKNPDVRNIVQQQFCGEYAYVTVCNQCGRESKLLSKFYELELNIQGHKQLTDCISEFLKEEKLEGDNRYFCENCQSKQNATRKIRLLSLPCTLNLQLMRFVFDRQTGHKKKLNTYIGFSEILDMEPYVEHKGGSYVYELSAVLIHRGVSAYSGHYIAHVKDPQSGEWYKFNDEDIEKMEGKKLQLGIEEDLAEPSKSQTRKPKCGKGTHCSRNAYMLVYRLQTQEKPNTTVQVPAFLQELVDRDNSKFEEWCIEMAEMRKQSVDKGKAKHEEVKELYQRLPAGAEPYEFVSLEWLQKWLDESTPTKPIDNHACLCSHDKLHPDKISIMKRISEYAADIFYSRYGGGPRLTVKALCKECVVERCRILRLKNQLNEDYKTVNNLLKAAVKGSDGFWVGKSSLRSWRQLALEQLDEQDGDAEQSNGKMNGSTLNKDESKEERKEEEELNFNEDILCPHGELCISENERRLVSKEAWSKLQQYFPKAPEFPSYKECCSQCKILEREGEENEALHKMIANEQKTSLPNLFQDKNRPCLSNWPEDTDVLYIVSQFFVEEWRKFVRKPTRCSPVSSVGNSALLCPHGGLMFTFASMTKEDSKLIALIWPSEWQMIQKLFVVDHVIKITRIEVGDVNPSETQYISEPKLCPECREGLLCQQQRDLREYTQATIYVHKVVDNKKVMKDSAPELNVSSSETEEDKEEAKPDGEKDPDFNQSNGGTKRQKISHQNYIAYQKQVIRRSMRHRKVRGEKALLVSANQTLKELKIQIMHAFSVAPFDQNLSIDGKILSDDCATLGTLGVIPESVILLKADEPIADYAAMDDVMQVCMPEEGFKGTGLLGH
Outline: as §1

USP5 = molecular target: T4, USP5 (UniProt P45974)
T4 sequence (whole entry): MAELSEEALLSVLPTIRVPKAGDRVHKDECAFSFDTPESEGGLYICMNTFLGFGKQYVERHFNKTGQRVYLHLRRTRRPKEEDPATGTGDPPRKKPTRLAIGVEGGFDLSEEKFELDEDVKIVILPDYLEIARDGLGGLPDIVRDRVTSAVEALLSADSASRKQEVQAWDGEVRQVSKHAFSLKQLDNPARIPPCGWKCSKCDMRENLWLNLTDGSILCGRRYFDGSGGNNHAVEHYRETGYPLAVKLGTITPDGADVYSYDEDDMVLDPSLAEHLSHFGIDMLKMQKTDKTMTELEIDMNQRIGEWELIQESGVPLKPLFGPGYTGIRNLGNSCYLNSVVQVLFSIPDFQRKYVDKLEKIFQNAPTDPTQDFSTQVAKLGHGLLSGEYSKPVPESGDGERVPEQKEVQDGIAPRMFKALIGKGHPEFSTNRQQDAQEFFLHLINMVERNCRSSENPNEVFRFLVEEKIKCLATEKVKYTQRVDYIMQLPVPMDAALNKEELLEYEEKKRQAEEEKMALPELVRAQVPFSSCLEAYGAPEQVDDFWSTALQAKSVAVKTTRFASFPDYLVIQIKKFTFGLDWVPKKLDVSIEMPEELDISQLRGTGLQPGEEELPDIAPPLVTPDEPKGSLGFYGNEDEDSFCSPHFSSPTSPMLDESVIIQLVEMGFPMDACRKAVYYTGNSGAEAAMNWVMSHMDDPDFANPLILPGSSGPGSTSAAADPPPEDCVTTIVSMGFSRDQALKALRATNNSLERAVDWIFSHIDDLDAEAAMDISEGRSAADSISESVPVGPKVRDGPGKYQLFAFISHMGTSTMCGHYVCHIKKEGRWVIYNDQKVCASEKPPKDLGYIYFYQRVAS
Outline: as §1

USP54 = USP54 (UniProt Q70EL1)
Outline: as §1

USP7 = USP7 (UniProt Q93009)
Outline: as §1

USP8 = molecular target: T5, USP8 (UniProt P40818)
T5 sequence (whole entry): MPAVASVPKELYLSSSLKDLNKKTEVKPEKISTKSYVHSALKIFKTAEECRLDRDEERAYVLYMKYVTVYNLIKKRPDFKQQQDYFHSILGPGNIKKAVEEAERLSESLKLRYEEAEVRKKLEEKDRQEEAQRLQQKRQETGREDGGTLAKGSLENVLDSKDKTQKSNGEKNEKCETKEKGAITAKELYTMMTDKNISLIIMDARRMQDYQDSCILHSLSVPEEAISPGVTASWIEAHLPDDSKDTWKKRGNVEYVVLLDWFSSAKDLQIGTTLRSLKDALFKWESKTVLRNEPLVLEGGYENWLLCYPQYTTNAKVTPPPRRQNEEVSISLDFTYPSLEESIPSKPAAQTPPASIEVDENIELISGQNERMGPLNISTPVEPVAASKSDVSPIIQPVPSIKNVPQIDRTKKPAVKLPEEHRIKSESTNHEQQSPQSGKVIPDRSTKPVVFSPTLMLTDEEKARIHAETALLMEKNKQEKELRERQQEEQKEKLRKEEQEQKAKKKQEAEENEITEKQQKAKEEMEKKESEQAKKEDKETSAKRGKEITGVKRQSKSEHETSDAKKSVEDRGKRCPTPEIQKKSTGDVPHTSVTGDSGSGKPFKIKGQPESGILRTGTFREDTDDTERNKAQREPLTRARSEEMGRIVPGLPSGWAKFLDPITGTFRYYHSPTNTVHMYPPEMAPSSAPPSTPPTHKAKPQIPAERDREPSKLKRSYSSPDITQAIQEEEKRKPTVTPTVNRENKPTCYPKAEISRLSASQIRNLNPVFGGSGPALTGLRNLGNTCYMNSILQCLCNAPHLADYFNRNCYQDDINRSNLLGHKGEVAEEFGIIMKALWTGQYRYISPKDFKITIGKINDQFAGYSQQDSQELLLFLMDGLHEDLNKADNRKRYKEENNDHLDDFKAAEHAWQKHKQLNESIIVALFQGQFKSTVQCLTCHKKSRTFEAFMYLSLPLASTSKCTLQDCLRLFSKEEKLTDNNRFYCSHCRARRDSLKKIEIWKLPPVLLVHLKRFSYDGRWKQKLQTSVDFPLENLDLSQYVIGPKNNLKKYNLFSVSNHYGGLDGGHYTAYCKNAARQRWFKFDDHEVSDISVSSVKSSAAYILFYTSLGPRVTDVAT
Outline: as §1

USP9X = USP9X (UniProt Q93008)
Outline: as §1

UniProt O00487 = molecular target: UniProt O00487
Outline: as §1

Measured: log2 ratio of Biotin-Ahx-Ub-VS probe labelling

USP9X, sequence (Q93008 whole entry): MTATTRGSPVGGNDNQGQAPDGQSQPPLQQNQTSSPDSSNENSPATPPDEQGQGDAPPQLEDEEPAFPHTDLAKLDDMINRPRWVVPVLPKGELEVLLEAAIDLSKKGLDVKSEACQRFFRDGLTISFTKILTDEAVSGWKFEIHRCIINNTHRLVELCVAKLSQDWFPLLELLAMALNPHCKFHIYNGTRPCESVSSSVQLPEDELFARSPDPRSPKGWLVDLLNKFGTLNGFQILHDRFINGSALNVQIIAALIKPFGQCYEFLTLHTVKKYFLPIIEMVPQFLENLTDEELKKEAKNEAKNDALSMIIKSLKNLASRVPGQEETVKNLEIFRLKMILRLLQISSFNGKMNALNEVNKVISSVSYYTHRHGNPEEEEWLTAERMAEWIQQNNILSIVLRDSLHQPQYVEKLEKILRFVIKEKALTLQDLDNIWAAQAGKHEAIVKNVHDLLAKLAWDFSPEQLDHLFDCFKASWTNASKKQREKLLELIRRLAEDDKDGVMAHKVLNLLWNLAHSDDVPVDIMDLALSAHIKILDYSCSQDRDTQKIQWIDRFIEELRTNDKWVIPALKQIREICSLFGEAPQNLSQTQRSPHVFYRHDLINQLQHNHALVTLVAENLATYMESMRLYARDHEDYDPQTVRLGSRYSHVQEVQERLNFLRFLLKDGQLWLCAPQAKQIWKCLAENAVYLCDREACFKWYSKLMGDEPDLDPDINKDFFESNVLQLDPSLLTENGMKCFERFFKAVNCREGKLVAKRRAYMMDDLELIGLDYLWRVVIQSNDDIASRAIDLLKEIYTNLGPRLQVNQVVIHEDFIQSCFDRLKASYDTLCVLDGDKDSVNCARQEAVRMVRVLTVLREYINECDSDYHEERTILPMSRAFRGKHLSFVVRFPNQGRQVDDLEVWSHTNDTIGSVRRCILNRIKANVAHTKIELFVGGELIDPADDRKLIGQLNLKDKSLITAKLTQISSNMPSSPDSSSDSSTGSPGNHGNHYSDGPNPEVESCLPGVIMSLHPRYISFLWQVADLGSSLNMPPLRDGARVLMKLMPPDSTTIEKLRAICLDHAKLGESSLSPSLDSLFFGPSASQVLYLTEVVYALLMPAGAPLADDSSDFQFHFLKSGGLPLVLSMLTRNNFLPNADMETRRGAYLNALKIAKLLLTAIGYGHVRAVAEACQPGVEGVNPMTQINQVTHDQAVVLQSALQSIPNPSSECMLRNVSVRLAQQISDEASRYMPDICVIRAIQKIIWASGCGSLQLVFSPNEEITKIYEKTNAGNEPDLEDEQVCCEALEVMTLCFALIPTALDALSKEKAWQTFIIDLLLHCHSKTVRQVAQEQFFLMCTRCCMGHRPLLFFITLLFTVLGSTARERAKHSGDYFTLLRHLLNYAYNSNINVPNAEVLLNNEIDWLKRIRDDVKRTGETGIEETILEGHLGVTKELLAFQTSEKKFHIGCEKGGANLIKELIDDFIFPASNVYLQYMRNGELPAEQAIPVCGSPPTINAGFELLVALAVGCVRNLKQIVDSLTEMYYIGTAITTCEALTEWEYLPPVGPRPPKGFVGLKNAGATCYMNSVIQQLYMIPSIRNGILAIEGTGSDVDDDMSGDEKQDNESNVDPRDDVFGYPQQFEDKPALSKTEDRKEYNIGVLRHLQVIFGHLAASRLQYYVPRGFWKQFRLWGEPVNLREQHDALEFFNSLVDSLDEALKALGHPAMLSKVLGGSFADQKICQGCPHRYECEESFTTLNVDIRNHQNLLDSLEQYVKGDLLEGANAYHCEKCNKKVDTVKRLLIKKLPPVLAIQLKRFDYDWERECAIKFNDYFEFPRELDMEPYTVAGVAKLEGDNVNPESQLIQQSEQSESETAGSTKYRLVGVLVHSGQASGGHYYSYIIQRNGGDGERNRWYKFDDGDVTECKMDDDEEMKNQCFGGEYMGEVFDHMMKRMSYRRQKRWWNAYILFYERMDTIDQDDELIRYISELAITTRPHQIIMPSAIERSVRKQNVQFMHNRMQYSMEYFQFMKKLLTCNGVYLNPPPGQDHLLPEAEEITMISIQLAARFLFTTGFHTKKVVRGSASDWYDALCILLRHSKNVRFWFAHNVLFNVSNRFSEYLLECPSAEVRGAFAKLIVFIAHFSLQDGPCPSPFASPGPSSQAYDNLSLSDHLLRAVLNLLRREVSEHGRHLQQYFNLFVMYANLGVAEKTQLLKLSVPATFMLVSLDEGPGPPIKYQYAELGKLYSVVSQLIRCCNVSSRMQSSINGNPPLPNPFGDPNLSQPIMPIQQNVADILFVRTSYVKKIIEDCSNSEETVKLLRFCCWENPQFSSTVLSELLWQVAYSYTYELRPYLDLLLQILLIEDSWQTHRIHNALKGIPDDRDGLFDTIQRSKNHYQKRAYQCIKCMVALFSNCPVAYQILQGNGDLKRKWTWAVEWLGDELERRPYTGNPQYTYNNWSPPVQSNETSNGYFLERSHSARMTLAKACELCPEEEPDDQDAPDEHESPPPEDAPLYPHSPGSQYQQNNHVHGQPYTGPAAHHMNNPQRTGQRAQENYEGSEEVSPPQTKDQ
UniProt O00487, sequence (O00487 whole entry): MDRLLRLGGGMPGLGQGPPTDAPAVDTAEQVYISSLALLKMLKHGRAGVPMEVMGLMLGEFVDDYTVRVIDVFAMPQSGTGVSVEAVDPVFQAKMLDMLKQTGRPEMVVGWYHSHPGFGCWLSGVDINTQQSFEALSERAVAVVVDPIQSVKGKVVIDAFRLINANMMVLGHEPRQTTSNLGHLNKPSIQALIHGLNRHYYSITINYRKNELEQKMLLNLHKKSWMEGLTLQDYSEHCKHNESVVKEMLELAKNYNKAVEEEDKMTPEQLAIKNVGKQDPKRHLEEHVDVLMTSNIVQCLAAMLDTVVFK
USP54, sequence (Q70EL1 whole entry): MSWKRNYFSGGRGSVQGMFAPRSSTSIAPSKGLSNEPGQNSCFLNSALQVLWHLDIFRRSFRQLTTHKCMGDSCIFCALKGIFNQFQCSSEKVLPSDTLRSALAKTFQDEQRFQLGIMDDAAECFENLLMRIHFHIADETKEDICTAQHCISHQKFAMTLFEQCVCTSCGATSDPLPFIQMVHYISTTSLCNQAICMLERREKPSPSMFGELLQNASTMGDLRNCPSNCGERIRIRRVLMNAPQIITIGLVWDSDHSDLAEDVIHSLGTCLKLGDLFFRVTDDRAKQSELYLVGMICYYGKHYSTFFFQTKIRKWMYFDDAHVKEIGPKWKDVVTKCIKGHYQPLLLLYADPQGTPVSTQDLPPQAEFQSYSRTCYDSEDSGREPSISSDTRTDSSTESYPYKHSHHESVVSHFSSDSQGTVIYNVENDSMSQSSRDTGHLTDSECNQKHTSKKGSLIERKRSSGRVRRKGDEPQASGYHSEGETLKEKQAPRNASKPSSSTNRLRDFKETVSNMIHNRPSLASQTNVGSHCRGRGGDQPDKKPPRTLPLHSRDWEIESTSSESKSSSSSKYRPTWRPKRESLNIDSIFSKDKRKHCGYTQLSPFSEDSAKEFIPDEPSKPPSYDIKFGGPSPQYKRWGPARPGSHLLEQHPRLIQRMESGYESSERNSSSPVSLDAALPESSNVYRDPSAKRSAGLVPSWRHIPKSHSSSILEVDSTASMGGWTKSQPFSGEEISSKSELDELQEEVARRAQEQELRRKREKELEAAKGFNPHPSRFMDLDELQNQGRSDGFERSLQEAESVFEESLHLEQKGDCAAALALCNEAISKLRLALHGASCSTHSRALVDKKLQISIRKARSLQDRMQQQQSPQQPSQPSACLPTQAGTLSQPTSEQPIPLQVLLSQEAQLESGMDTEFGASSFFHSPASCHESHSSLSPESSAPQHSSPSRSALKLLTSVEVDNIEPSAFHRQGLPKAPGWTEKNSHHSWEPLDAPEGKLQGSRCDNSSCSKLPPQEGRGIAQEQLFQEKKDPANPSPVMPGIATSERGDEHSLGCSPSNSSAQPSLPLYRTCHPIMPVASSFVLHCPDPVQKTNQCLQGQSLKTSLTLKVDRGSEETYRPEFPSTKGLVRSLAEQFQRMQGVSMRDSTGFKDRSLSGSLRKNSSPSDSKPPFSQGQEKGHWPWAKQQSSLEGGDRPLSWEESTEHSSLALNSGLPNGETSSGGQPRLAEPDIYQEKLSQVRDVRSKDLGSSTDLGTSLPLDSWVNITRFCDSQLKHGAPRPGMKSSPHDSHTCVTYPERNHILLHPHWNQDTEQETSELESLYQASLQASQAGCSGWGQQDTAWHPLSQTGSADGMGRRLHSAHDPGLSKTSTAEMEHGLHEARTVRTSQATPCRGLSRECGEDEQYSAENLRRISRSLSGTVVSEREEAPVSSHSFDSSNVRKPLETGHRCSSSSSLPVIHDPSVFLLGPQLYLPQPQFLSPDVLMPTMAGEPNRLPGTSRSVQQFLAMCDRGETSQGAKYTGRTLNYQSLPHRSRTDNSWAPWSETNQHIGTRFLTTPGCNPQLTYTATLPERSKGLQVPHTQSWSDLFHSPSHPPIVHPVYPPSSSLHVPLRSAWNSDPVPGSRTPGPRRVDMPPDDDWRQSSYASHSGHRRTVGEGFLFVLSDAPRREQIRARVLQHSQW
USP46, sequence (P62068 whole entry): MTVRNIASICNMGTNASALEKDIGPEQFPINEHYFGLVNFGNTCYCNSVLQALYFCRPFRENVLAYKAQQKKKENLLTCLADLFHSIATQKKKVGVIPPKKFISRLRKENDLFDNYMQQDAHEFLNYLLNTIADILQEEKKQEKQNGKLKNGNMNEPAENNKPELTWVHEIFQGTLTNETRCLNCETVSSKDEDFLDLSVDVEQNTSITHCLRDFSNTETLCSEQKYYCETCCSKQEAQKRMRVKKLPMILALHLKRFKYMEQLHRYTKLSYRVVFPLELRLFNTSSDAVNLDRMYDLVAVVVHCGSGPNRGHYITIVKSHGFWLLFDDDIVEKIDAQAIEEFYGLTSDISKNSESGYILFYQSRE

O=C(CCl)NCC1(c2ccccc2)CC1
inactive: USP42 -0.475 | USP46 0.0609 | USP47 -0.388 | USP48 -0.502 | USP5 0.023 | USP54 0.574 | USP7 -0.075 | USP8 -0.144 | USP9X -0.121 | UniProt O00487 -0.00244

O=C(CCl)Nc1cc2c(cc1Cl)OCCO2
active: USP48 -1.05
inactive: USP42 0.233 | USP46 0.0711 | USP47 -0.426 | USP5 0.0658 | USP54 0.291 | USP7 -0.216 | USP8 -0.226 | USP9X -0.246 | UniProt O00487 -0.0671
